“And” between values parts separate entries of the source, which are not always exact repeats. Equal values may be shown once.
Columns and labels:
[1] = target: Leukocyte tyrosine kinase receptor (Homo sapiens) (UniProt P29376); details: at 1 µM;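 further: each value is the mean inhibition of LTK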
[2] = target: Tyrosine-protein kinase Lyn (Homo sapiens) (UniProt P07948); details: at 0.1 µM
[3] = target: Tyrosine-protein kinase Lyn (Homo sapiens) (UniProt P07948); details: at 1 µM
[4] = target: Tyrosine-protein kinase Lyn (Homo sapiens) (UniProt P07948); details: at 0.1 µM; remark: listed apart in the source
[5] = target: Tyrosine-protein kinase Lyn (Homo sapiens) (UniProt P07948); details: at 1 µM; remark: listed apart in the source
[6] = target: T1, Tyrosine-protein kinase Mer (Homo sapiens) (UniProt Q12866); details: at 0.1 µM
T1 sequence (whole entry): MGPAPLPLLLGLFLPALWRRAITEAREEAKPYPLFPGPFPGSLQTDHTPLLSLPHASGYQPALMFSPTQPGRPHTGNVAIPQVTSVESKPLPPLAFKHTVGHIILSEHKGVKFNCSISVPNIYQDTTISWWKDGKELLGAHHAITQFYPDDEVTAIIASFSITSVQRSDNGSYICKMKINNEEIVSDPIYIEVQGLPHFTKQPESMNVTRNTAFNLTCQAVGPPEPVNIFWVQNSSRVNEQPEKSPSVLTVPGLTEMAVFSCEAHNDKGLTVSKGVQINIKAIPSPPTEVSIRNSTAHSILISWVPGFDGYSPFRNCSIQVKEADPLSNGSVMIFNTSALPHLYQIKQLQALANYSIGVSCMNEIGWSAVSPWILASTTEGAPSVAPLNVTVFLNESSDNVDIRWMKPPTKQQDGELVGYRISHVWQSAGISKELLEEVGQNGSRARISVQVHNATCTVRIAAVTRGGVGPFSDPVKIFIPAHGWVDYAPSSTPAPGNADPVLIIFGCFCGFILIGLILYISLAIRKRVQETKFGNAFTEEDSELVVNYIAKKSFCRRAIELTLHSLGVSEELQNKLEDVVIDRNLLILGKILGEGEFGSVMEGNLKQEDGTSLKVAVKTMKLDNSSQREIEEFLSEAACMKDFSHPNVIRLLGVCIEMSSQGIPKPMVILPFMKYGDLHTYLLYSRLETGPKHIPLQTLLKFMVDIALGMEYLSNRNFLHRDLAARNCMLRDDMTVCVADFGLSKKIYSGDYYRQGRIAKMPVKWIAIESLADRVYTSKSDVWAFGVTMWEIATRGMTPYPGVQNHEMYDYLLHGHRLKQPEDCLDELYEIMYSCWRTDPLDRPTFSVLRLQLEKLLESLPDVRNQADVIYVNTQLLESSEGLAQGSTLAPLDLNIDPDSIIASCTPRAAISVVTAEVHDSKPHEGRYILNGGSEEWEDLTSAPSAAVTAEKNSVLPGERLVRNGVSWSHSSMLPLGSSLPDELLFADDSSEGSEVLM

[7] = target: T1, Tyrosine-protein kinase Mer (Homo sapiens); details: at 1 µM
[8] = target: Hepatocyte growth factor receptor (Homo sapiens) (UniProt P08581); details: at 0.1 µM
Hepatocyte growth factor receptor (Homo sapiens), sequence (P08581 whole entry): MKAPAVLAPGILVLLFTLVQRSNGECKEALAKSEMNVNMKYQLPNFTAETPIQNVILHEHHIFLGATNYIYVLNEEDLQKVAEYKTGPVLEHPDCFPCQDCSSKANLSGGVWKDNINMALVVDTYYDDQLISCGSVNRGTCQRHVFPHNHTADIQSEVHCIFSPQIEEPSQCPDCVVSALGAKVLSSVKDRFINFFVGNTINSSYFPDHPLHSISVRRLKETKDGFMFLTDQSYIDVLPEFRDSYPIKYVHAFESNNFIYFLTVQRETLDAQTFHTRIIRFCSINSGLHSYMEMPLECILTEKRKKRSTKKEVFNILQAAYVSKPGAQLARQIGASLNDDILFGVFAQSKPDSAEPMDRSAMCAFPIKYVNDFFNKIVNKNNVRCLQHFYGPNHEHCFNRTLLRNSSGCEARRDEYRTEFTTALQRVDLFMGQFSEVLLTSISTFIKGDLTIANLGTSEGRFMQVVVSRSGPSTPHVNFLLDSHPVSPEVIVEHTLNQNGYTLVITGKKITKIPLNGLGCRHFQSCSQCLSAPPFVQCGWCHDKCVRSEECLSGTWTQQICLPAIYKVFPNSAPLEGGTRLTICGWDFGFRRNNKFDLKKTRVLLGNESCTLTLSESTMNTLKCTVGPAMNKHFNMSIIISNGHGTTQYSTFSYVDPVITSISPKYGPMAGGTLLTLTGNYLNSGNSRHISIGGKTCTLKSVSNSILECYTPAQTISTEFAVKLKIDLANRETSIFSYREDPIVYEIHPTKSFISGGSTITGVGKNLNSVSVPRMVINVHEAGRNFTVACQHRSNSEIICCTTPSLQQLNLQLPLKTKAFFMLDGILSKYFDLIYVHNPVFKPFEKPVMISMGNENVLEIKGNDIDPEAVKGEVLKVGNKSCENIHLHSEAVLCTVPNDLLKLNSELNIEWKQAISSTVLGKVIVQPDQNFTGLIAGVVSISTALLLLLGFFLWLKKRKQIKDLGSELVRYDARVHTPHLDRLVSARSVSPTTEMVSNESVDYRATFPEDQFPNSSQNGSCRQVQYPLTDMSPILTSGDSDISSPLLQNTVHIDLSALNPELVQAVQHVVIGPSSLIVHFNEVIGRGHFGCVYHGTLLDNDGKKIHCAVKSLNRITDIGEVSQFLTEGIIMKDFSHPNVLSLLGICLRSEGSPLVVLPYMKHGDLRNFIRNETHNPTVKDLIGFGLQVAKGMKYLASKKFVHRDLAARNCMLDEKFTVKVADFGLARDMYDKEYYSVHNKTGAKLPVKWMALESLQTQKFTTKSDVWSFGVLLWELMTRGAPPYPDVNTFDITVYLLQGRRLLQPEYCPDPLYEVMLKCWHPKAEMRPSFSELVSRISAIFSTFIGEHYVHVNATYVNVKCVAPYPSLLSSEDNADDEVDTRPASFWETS

[9] = target: Hepatocyte growth factor receptor (Homo sapiens) (UniProt P08581); details: at 1 µM
[10] = target: T2, Muscle, skeletal receptor tyrosine-protein kinase (Homo sapiens) (UniProt O15146); details: at 0.1 µM;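 further: values are mean inhibition of MuSK from the GSK PKIS kinase screening panel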
T2 sequence (whole entry): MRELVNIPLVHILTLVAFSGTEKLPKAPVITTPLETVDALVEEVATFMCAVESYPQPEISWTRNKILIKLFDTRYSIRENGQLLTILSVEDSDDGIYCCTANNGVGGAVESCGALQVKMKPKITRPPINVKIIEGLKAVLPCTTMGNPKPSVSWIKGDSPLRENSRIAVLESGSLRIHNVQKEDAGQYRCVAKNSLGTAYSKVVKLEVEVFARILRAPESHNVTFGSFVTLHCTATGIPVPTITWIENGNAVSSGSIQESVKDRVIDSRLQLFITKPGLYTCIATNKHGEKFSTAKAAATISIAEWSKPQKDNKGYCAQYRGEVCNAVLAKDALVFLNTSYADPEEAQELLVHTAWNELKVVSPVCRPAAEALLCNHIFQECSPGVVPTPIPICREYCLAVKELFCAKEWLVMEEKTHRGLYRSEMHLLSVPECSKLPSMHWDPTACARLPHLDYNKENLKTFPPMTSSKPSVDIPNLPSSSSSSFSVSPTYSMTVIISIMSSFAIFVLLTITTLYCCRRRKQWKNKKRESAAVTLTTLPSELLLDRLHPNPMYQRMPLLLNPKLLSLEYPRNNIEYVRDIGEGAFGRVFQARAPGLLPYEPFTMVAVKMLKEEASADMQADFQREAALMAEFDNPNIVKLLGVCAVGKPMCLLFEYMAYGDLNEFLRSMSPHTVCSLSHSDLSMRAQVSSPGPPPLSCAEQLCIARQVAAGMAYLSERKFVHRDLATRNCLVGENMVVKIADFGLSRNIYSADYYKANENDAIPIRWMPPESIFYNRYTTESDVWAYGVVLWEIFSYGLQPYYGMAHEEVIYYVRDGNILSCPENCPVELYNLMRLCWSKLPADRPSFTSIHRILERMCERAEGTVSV

Tyrosine-protein kinase Lyn (Homo sapiens), sequence (P07948 2-512 limits assumed): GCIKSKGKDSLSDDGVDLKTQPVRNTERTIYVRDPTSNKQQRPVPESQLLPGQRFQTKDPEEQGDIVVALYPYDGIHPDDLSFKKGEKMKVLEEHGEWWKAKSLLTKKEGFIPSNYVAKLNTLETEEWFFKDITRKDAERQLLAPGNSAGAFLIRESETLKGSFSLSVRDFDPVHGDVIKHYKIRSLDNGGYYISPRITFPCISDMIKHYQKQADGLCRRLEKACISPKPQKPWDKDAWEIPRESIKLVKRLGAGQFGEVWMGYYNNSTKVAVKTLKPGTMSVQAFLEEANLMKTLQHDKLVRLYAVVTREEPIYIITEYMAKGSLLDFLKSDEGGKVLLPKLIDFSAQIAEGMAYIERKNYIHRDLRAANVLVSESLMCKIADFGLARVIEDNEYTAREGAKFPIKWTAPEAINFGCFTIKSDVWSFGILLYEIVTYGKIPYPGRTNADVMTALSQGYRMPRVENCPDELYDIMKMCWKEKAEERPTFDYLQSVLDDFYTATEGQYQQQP
Leukocyte tyrosine kinase receptor (Homo sapiens), sequence (P29376 whole entry): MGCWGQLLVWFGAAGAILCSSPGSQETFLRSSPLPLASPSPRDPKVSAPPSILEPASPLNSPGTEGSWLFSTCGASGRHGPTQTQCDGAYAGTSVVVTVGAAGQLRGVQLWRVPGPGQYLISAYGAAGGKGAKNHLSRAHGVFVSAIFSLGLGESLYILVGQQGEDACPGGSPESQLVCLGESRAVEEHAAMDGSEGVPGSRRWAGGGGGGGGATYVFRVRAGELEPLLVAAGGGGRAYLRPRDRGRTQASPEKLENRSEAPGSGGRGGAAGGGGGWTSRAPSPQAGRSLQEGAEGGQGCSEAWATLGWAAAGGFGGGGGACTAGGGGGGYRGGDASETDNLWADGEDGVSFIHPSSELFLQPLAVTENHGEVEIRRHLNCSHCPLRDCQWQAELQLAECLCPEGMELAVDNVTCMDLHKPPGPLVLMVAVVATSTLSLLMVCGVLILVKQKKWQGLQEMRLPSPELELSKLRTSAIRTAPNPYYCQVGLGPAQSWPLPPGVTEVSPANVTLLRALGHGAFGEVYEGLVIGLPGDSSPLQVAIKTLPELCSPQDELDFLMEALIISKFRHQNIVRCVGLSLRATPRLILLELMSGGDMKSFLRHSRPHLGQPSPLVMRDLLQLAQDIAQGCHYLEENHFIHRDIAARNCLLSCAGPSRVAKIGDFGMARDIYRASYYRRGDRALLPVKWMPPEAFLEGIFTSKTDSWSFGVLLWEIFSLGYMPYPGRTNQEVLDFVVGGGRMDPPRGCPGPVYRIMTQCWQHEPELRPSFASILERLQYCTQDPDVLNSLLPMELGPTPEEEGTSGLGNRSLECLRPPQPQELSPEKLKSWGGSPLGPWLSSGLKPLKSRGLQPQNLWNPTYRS

Row | SMILES | inhibition [1] | inhibition [2] | inhibition [3] | inhibition [4] | inhibition [5] | inhibition [6] | inhibition [7] | inhibition [8] | inhibition [9] | inhibition [10]
1 | N#Cc1cccc(Nc2ncc(-c3ccccc3)o2)c1 | 3.55% | 3.97% | 10.5% | 2.56% | 9.05% | 0.53% | 4.24% | 2.46% | 5.36% | 1.86%
2 | CCS(=O)(=O)c1ccc(OC)c(Nc2ncc(-c3cccc(C(C)=O)c3)o2)c1 | 3.34% | 11.3% | 45.5% | 7.74% | 40.8% | 1.15% | 2.12% | 1.95% | 7.9% | 2.82%
3 | O=C(O[C@H]1CN[C@H](C#Cc2cc3ncnc(Nc4ccc(OCc5cccc(F)c5)c(Cl)c4)c3s2)C1)N1CCOCC1 | 5.96% | 5.44% | 6.48% | 2.24% | 4.85% | 2.6% | 5.1% | 4.9% | 7.49% | 1.77%
4 | CS(=O)(=O)Nc1ccc(-c2ccc3c(NC(=O)C4CC4)n[nH]c3c2)cc1 | 3.75% | 3.8% | 4.62% | 2.46% | 3.58% | 0.84% | 3.15% | 6.7% | -3.22% | 3.2%
5 | CN(C)CCNC(=O)Nc1ccc(N(C)c2ccnc(Nc3ccc(CS(C)(=O)=O)cc3)n2)cc1 | 10.1% | 5.57% | 9.57% | 2.36% | 7.59% | 0.57% | 4.35% | 5.93% | 25.4% | 3.67%
6 | COc1cc(N2CCN(C(C)C)CC2)ccc1Nc1nc(Nc2cccc(F)c2C(=O)O)c2cc[nH]c2n1 | 91.8% | 4.91% | 8.65% | 3.03% | 6.2% | 1.01% | 4.62% | 9.65% | 1.52% | 4.22%
7 | FC(F)(F)CNc1nccc(-c2cnn3ncccc23)n1 | 0.86% | 3.13% | 3.07% | 2.86% | 1.59% | 2.37% | -0.52% | 0.67% | 9.54% | 2.13%
8 | CCOc1ccc2c(-c3ccnc(Nc4cc(OC)cc(C(F)(F)F)c4)n3)cnn2n1 | 1.37% | 2.55% | 5.91% | 0.62% | 4.08% | 1.11% | 4.18% | 4.49% | 5.18% | 0.02%
9 | NS(=O)(=O)c1cccc(N/C=C2\C(=O)Nc3ccccc32)c1 | 10.6% | 5.77% | 11.6% | 3.69% | 8.12% | 3.46% | 8.24% | 4.45% | 6.92% | 4.44%
10 | COc1ccc2ncn(-c3cc(O[C@H](C)c4ccccc4C(F)(F)F)c(C(N)=O)s3)c2c1 | 1.97% | 0.92% | 1.75% | -0.04% | 1.72% | -0.24% | 2.59% | -3.32% | 0.66% | 3.55%
11 | Nc1ncnc2occ(-c3ccc(NC(=O)Nc4cc(C(F)(F)F)ccc4F)cc3)c12 | 53.6% and 34% | 20.4% and 9.18% | 73.7% and 57.2% | 17.2% and 6.3% | 70.5% and 53.6% | 4.87% and 1.22% | 34.7% and 21.6% | 11% and 2.19% | 29.8% and 11% | 87.2% and 84.2%
12 | NS(=O)(=O)c1ccc(N/N=C2\C(=O)Nc3ccc(C(=O)NCc4ccncc4)cc32)cc1 | 2.51% | 5.87% | 17.7% | 3.02% | 14.7% | 1.29% | 1.37% | 5.14% | 13% | 9.84%
13 | CC(C)c1ccc(-c2cc(-c3c[nH]nc3-c3ccccn3)ccn2)cc1 | 2.43% | 1.49% | 1.48% | 0.81% | 1.31% | -0.12% | 3.22% | -1.81% | 3.3% | 5.54%
14 | N#Cc1ccc2c(-c3ccnc(NC4CC4)n3)c(-c3ccc(F)cc3)nn2c1 | -0.2% | -0.29% | 1.87% | -0.74% | 1.81% | 0.43% | 2.56% | 3.34% | 3.65% | 0.58%
15 | COc1ccccc1-c1cc(/C=C2\C(=O)Nc3ncc(Br)cc32)cc(Br)c1O | 5.69% | 6% | 14.4% | 4.58% | 9.46% | 3.28% | 7.77% | 1.57% | 4.03% | 1.98%
16 | CN1CCC(n2cnc(-c3ccc(F)cc3)c2-c2ccnc(NCCO)n2)CC1 | 5.36% | 5.64% | 7.19% | 3.08% | 5.79% | 2.22% | 7.18% | 0.32% | 10.6% | 3.32%

Row | SMILES | inhibition [1] | inhibition [2] | inhibition [3] | inhibition [4] | inhibition [5] | inhibition [6] | inhibition [7] | inhibition [8] | inhibition [9] | inhibition [10]
17 | O=C(O[C@H]1CN[C@H](C#Cc2cc3ncnc(Nc4ccc5c(cnn5Cc5ccccc5)c4)c3s2)C1)N1CCOCC1 | -0.87% | 1.1% | 1.11% | 1.54% | 0.75% | 1.33% | 9.62% | 5.14% | 1.77% | 0.92%
18 | Cc1cc(O)cc(C)c1/C=C/c1cncc(C(N)=O)c1 | 3.91% | 14.8% | 61% | 10.4% | 57% | 1.5% | 2.49% | 0.96% | 6.76% | 3.77%
19 | Fc1cccc(COc2ccc(Nc3ncncc3C#Cc3ccccc3)cc2Cl)c1 | 4.63% | 6.26% | 7.71% | 2.8% | 7.49% | 0.06% | 2.67% | 8.24% | 5.53% | 3.76%
20 | OCCCNc1nccc(-c2c(-c3ccc(F)cc3)nn3cc(C(F)(F)F)ccc23)n1 | -0.25% | 3.88% | 7.02% | 3% | 4.51% | 0.89% | 5.36% | 1.57% | 5.11% | 2.96%
21 | CC1=C(C(=O)Nc2ccc3[nH]ncc3c2)C(c2ccc(F)cc2)N=C(c2ccc(C(F)(F)F)nc2)N1 (stereo not given) | 3.48% | 2.25% | 5.17% | 0.9% | 3.68% | 1.51% | 2.57% | 3.67% | 2.53% | 2.32%
22 | COc1cc(Nc2ncc(-c3ccccc3)o2)cc(OC)c1 | 5.66% | 8.05% | 27.4% | 5.81% | 22.1% | 3.6% | 4.87% | 3.69% | 5.98% | 2.95%
23 | CCS(=O)(=O)c1ccc(OC)c(Nc2ncc(-c3cccc(F)c3)o2)c1 | 6.89% | 32.5% | 78.7% | 26.3% | 75.4% | 2.9% | 9.7% | 6.73% | 5.27% | 3.58%
24 | CN(c1ccc(NC(=O)NCCN2CCOCC2)cc1)c1ccnc(Nc2ccc(CS(C)(=O)=O)cc2)n1 | 5.29% | 4.34% | 14.9% | 2.19% | 13.6% | 1.6% | 6.28% | 3.89% | 41.4% | 3.78%
25 | CNC(=O)c1cncc(/C=C/c2ccccc2C)c1 | 2.98% | 7.42% | 18.9% | 3.73% | 14.9% | -0.15% | 1.66% | 9.7% | 5.5% | 3.91%
26 | CS(=O)(=O)CCNCc1ccc(-c2ccc3ncnc(Nc4ccc(OCc5cccc(C(F)(F)F)c5)cc4)c3c2)o1 | 4.64% | 4.67% | 5.36% | -0.37% | 2.74% | 1.26% | 7.4% | 2.15% | 4.91% | 2.66%
27 | COc1cc2c(cc1Nc1nc(Nc3cccc(F)c3C(N)=O)c3cc[nH]c3n1)N(C(=O)CN1CCN(C(C)C)CC1)CC2 | 80.7% | 0.63% | -0.57% | -1.56% | -0.54% | 1.98% | 3.27% | 5.94% | 1.99% | 1.22%
28 | Cn1c(-c2nonc2N)nc2cnccc21 | 4.18% | 4.05% | 2.29% | 2.97% | 1.52% | 1.12% | 3.84% | 3.78% | 3.65% | 2.14%
29 | CN1CCN(Cc2ccc(-c3cc4ncnc(Nc5ccc(OCc6cccc(F)c6)c(Cl)c5)c4s3)o2)CC1 | 6.82% and 9.25% | 3.27% and 7.55% | 9.39% and 15.3% | 2.07% and 5.46% | 6.51% and 12% | 8.38% and 10.3% | 48.5% and 49.4% | 11.1% and 5.95% | 24.3% and 34.3% | 0.99% and 4.74%
30 | COc1ccc(-c2nn3ncccc3c2-c2ccnc(Nc3ccc(F)c(F)c3)n2)cc1 | 5.06% | 6.17% | 21.3% | 3.08% | 17.7% | 1.6% | 7.43% | 1.87% | 8.73% | 3.13%
31 | NS(=O)(=O)c1ccc(N/N=C2\C(=O)Nc3cccc(CCc4ccncc4)c32)cc1 | 1.43% | 2.64% | 6.56% | 2.69% | 5.45% | 2.62% | 3.17% | 10.5% | 15.4% | 12.2%

From ChEMBL document CHEMBL1961873, “Compounds: GSK PKIS; Assays: Nanosyn kinase panel” (2012)
